The list is not random: actives were taken first. Their share in the collection is about 21%.
CHX counter: counter-screen hit for Shiga toxin inhibitors, cycloheximide; cell reporter, cycloheximide protein synthesis inhibition counterscreen; max response, %; 12% of 300,000 active; AID 2314; in the data active = max response mostly above about 13%, no sharp cut-off; inactive = mostly below about 14%; note: read at 38.3 µM for the half of the compounds with a filed dose; 0% is about no effect
NS1 function inh: inhibitors of influenza NS1 protein function; Potency, µM (doses to about 46.1 µM), inactives show top-dose activity, positive = more growth; 0.4% of 270,000 active; calls by dose curve; note: potency is the fitted concentration of half-maximal effect; actives are rising curves; nearly all actives have a fitted effect of over 50% in size
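Read-out: OD600 growth recovery of NS1-expressing budding yeast. Cells grown overnight at 30C in -URA glucose medium, washed, resuspended and diluted 1:100 in 2% galactose assay medium, pH 6.0. Same strain lacking NS1 served as positive control.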
Shiga inhibitor: blocks Shiga toxin action in Vero cells; Vero cells, Shiga toxin protein synthesis inhibition reporter; inhibition, % at 38.7 µM; 9.2% of 290,000 active; AID 2315; in the data active = inhibition mostly above about 28%, no sharp cut-off; inactive = mostly below about 43%; note: 0% is about no effect
Sm TGR inh: blocks Schistosoma mansoni thioredoxin glutathione reductase | Potency, µM (doses to about 114 µM), for inactives: at the highest dose activity change, negative = inhibition, most hits filed as inhibitors | purified TGR, DTNB reduction, TNB absorbance 405 nm | Q962Y6 | 3% of 360,000 active; note: potency is the fitted concentration of half-maximal effect; % is set by controls: 0 for no effect and ±100 for the full control effect; nearly all actives have a fitted effect of over 60% in size
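TGR 20 nM + NADPH 100 uM (dispensed conc.), cpd preinc 15 min RT; start with NADPH (500 uM addition) then DTNB (15 mM addition). Kinetic TNB absorbance, 405 nm filter. Four-parameter Hill fit across titration.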
Pf growth 96h: P. falciparum growth inhibition at 96 hour, primary screen for plastid delayed-death inhibitors; P. falciparum luciferase reporter growth, 96 h; Potency, µM (titrated, usually from 28.7 µM), for inactives: at the highest dose activity change, negative = inhibition, actives largely listed as inhibitors; 6.9% of 320,000 active; AID 504834; note: potency is the fitted concentration of half-maximal effect; % is set by controls: 0 for no effect and ±100 for the full control effect
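Two parasite generations (96 h, 37 C, 5% CO2) of compound exposure in infected erythrocytes (0.05% parasitemia, 2% hematocrit). Luciferase-reporter P. falciparum; decreased luminescence indicates inhibited growth, aimed at apicoplast-acting delayed death.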
Pf growth 48h: inhibits P. falciparum growth in the first generation, 48 h | P. falciparum luciferase growth in erythrocytes, 48 h | Potency, µM (highest dose often 28.7 µM), without a hit: at the highest dose activity change, negative = inhibition, hits mostly inhibitors | 5.9% of 310,000 active; note: potency is the fitted concentration of half-maximal effect; % is set by controls: 0 for no effect and ±100 for the full control effect
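Firefly luciferase activity from engineered P. falciparum reports growth; inhibitors lower the luminescent signal. Cultures contained 2% hematocrit erythrocytes at 0.1% final parasitemia.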
* marks the source's active call; other numbers are inactive results; i = inactive; ? = inconclusive; nt = not tested or not shown; [ ] = dose if it differs, or a comment. Unless noted, calls come from the whole dose curve; as a rule, active = well fitted curve in the direction sought with a large enough effect; inconclusive = small, poorly fitted or top-dose-only effect, or another doubt; inactive = no such curve, though single readings can be large; an effect the other way counts as inactive or inconclusive.

SMILES | CHX counter | NS1 function inh | Shiga inhibitor | Sm TGR inh | Pf growth 96h | Pf growth 48h
COc1ccc(NC(=O)O/N=C/c2ccccc2)cc1 | 40* | -29% | 79* | -21% | ? | 6%
CCOc1ccc2ccccc2c1C(=O)NCC(c1ccc(N(C)C)cc1)N(C)C (centres undefined) | -3 | 0% | -16 | -3% | -7% | -6%
Oc1ccc(-c2c(C3=CCCCC3)sc3ccccc23)cc1 | -3 | -25% | -8 | 79µM* | ? | -7%
Cc1cc2c(C)cc(=O)oc2c2c1NCCC2 | 1 | -29% | -3 | 4% | 168% | -3%
COC(=O)C1=C(C)NC(=O)/C1=C\c1cc(C)n(-c2ccccc2F)c1C | -3 | 3% | -16 | 14µM* | 61% | ?
CC(C)(C)c1ccc(C(=O)OCC(=O)NC2CC2)cc1 | nt | nt | nt | -1% | ? | 9.3µM*
COc1ccc(NC(=O)c2c(NC(=O)COc3ccccc3)sc3c2CCC(C)C3)cc1 (centres undefined) | nt | nt | nt | -8% | nt | nt
CCN(C(=O)CSc1ncccc1C(=O)OC(C)C)c1cccc(C)c1 | 1 | -58% | -15 | 5% | ? | nt
COc1cccc2c1cc1c(=O)n(CC(=O)NCCCN3CCN(C)CC3)nc(C)n12 | 15 | -9% | -2 | -20% | 23% | -10%
CCn1c(NCc2cccc(OC)c2OC)nc2ccccc21 | 13 | -4% | 26* | -12% | -20% | ?
O=C(NCc1ccc2c(c1)OCO2)c1cnc2n(c1=O)CCS2 | -5 | -3% | -18 | -1% | -20% | nt
Cc1ccc(CCNC(=O)c2ccc(Nc3nc4ccccc4n4nnnc34)cc2)cc1 | nt | nt | nt | 1% | nt | nt
Cn1ncc(Cl)c1C(=O)Nc1cccnc1 | -4 | 6% | -4 | 1% | 9% | 41%
CCCn1c(C(C)Nc2nc(C)cs2)nc2cc(Cl)c(Cl)cc21 (centres undefined) | -3 | 12% | -5 | -19% | 30% | -11%
CCOC(=O)CSC1=NN2CCS(=O)(=O)N=C2S1 | 1 | nt | -8 | 10µM* | 25% | 1%
CCCCNC(=O)CSc1nnc(-c2cccc(S(=O)(=O)N3CCOCC3)c2)o1 | nt | nt | nt | -2% | ? | 13µM*
CCOc1ccc2nc(NC(=O)COc3ccc(N(C)S(=O)(=O)c4ccc(C)cc4)cc3)sc2c1 | 3 | 1% | -2 | 0% | ? | 2.3µM*
CC(=O)NCc1nc2ccccc2n1Cc1ccccc1C | 1 | 2% | -6 | 0% | ? | -8%
O=C(c1cc(C(=O)NCc2ccccc2)c(=O)n(Cc2ccccc2)c1)c1cc(Br)ccc1O | -1 | ? | -1 | -4% | 0.41µM* | 1.5µM*
O=C(CS(=O)(=O)c1ccccc1)Nc1nc2ccccc2s1 | 25* | 7% | 23 | -30% | -6% | 40%
C=CCNc1nc(-c2ccc(Cl)cc2)cs1 | 64* | -21% | 130* | -1% | nt | 80%
Cc1ccc(C(=O)OCC(=O)NC2CCCC2)cc1 | 32* | 1% | 75* | 10% | 48% | 65%
CCOC(=O)/C(C#N)=C/C=C1/C=CC=CN1C | 27* | -3% | 34 | -1% | 52% | 64%
Cc1ccc(O)c(C(=O)c2cc(C(=O)NCc3ccccc3)c(=O)n(Cc3ccccc3)c2)c1 | 12 | 14% | -9 | -6% | ? | 3.7µM*
O/N=C(\c1ccc(Cl)cc1Cl)c1ncc(C(F)(F)F)cc1Cl | 5 | -44% | -8 | 6% | ? | nt
SMILES | CHX counter | NS1 function inh | Shiga inhibitor | Sm TGR inh | Pf growth 96h | Pf growth 48h
Cc1sc2ncn(CC(=O)OC(C)C)c(=O)c2c1C | 3 | 8% | -4 | 3% | -10% | nt
CCOC(=O)C1CCCN(/C=C2\SC(=S)N(CC)C2=O)C1 (centres undefined) | 7.9* | -5% | 16 | 0% | -15% | -15%
CCN1CCN(c2ccc(S(=O)(=O)N3CCOCC3)cc2NC(=O)C(C)Oc2cccc(Cl)c2)CC1 (centres undefined) | nt | nt | nt | -8% | ? | 10µM*
CCOC(=O)c1c(N)sc2c1CCN(Cc1ccccc1)C2 | 10 | nt | 11 | nt | 0.95µM* | 3.8µM*
COC(=O)c1ccc(NC(=O)Nc2ccccc2F)cc1 | 40* | -49% | 115* | nt | ? | 94%
O=C(Nc1sc2c(c1C(=O)O)CCCCC2)c1cccnc1 | 8 | 7% | -1 | -11% | 8% | 17%
Cc1cc(C(=O)c2ccccc2)c(NC(=O)CN2CCOCC2)s1 | -1 | -2% | -7 | -6% | 30% | 12%
Cc1nc(CCNC(=O)c2ccccc2)cs1 | 17* | -57% | 17 | 4% | 43% | 26%
CSc1ccccc1NC(=O)Nc1ccc(Cl)cc1 | 55* | -130% | 83 | -5% | ? | nt
COc1ccc(-c2noc(CN(C)C(=O)Nc3ccccc3)n2)cc1 | -5 | -1% | 35 | -2% | ? | 15%
CCOc1ccc2nc(NS(=O)(=O)c3ccc(NC(C)=O)cc3)sc2c1 | 1 | 1% | 25 | 0% | 2% | 91%
O=C(c1ccc(C(=O)N2CCCc3ccccc32)nc1)N1CCCc2ccccc21 | 12 | 6% | 33 | 0% | ? | -30%
CCCn1c(SCC(=O)NCc2ccccc2)n[nH]c1=O | -1 | nt | 27 | 0% | 23% | 9%
COc1ccc(N(Cc2cccs2)C(=O)c2ccccc2C)cc1 | nt | nt | nt | 4% | nt | nt
Cc1ccc(S(=O)(=O)NC(CC(C)C)C(=O)NCC(C)(C)N2CCOCC2)cc1 (centres undefined) | nt | nt | nt | 9% | -22% | 17%
NC(=O)c1c(NC(=O)c2cnccn2)sc2c1CCCC2 | 16* | nt | 32 | -10% | 64% | 106%
CCN1CCc2c(sc(NC(=O)Cc3ccccc3)c2C(=O)OC)C1 | -3 | -1% | -1 | -7% | -16% | ?
O=C1C=Cc2ccccc2C1=O | 16 | 20% | 23 | 11µM* | ? | ?
C=CCn1c(C(c2ccccc2)c2ccccc2)n[nH]c1=S | 5 | -2% | -4 | 6% | 3.7µM* | -20%
CC(=O)OCC1=C(C(=O)O)N2C(=O)C(NC(=O)Cc3ccccc3)C2SC1 (centres undefined) | nt | nt | nt | nt | ? | -11%
CCOc1nc(SCCOc2ccc(Cl)cc2Cl)nc(N(C)C)n1 | -6 | -23% | -9 | -22% | -29% | ?
C=C(C)C(=O)Nc1nnc(-c2ccccc2C)s1 | 34* | 9% | 24 | 5% | -9% | -24%
CCc1ccc(NC(=O)c2ccc(C3SCC(=O)N3CCc3ccccc3)cc2)cc1 (centres undefined) | -4 | 17% | 8 | 0% | ? | nt
O=C(N/N=C/c1ccc2c(c1)OCO2)c1ccc2c(c1)OCO2 | 42* | 5% | 72* | 4% | 96% | 15%
CN(C)c1ccc(NC(=O)Cn2nnc3sc4c(c3c2=O)CCC(C(C)(C)C)C4)cc1 (centres undefined) | nt | nt | nt | -8% | nt | nt
O=C(Nc1cnn(Cc2ccc(F)cc2)c1)c1cc(-c2ccco2)on1 | 12* | nt | 13 | ? | ? | 13%
Cc1ccc(C(=O)Nc2ccc(C(=O)N3CCCCC3)cc2)o1 | 26* | 5% | 52* | 4% | -1% | 32%
